High-throughput results deposited in PubChem by The Scripps Research Institute Molecular Screening Center.
MITF primary – blocks human microphthalmia-associated transcription factor; AlphaScreen MITF homodimerization, bead proximity signal; inhibition, % at 2.6 µM; 0.91% of 650,000 active; O75030; in the data active means inhibition above about 50%;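 further: 0% = vehicle wells with protein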
Target sequence (O75030 whole entry, looked up): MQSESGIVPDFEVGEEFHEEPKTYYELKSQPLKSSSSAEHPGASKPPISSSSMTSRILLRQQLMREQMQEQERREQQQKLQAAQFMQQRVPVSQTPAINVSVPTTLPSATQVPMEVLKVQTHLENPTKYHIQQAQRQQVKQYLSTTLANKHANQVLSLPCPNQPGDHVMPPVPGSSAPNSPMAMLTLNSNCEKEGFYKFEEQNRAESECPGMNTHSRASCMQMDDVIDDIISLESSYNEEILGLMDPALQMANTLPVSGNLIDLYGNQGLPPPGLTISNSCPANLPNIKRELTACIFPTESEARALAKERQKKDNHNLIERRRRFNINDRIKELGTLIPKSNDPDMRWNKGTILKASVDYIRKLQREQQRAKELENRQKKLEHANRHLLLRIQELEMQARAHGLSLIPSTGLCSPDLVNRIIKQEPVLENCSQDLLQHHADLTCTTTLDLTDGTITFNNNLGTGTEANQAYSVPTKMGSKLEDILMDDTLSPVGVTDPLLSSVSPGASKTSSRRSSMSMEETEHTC
FBW7 activator – human FBW7 E3 ligase activation, primary screen; Q969H0; AlphaScreen FBW7–phospho-cyclin E peptide binding, activator screen; normalized activity (activation), % at 26.1 µM; 0.13% of 650,000 active; AID 1259310; in the data active means normalized activity above about 1.9%;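 further: purified mutant Fbw7 with reduced substrate affinity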
TEAD-YAP block – TEAD-YAP interaction inhibition. AID 1259422. 1.4% of 640,000 active. inhibition, % at 9.12 µM. HEK-TIYL cells, TEAD-Gal4/YAP UAS-luciferase luminescence; in the data active means inhibition above about 32%;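 further: 0% = median of test compound wells and 100% = reference inhibitor wells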
GPR151 ag – activates the human receptor GPR151. AID 1508602. activation, % at 11.2 µM. Q8TDV0. 1% of 650,000 active. PathHunter beta-arrestin GPR151 cells, luminescence; in the data active means activation above about 4.9%;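 further: 0% = median of compound wells and 100% = cells with positive control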
MITF inh conf – human MITF inhibition, confirmation | shares compounds with MITF primary | AlphaScreen MITF homodimerization, biotin/His-MITF beads | inhibition, % at 2.6 µM | 16% of 4,700 active | AID 1259372;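 active means inhibition above a cutoff derived from the DMSO control wells, cut at about 28% in these data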;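 further: 0% = MITF dimer wells with DMSO only; inhibitors lower the bead chemiluminescence by keeping MITF from dimerizing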
AS interf DR – optically interferes with AlphaScreen signal in dose response; shares compounds with MITF primary; AlphaScreen optical interference counterscreen, cell-free; IC50, µM; 6% of 480 active; AID 1259373; call rule not given here
AS interf ctr – optically interferes with AlphaScreen signal; AID 1259376; LysRS AlphaScreen counterscreen, signal interference, triplicate; inhibition, % at 2.6 µM; 7.6% of 4,700 active; shares compounds with MITF primary;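 active means inhibition above a cutoff derived from the DMSO control wells, cut at about 30% in these data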
* hit, by the source's call; i = inactive; . = no result shown. An excerpt weighted towards active compounds, which were near 3.5% of everything screened.

SMILES	MITF primary	FBW7 activator	TEAD-YAP block	GPR151 ag	MITF inh conf	AS interf ctr	others
O=C(CNCCN1CCOCC1)N1CCc2ccccc2C1	70.7*	-0.3	-6.4	-1.4	2.8	1.1
C=CCN(C(=O)c1ccc(N2CC3CC(C2)c2cccc(=O)n2C3)c(NC(=O)c2ccc(F)cc2)c1)c1ccccc1 (configuration not stated)	5.6	0.0	0.0	1.3	.	.
Cc1cc(C)n(/N=C/c2cccnc2)c(=O)c1C#N	9.3	0.0	3.5	3.1	.	.
CCOC(=O)CC(=O)NNC(=O)c1c(O)c2ccccc2[nH]c1=O	1.5	-0.7	-3.1	0.7	.	.
Cc1cc(C(=O)N2CCN(c3ccc4cccc(-c5ccc(F)cc5)c4n3)CC2)nn1C	-13.7	0.1	-8.2	-0.7	.	.
C1=CC2CC1CC2CN1CCN(C2CCC(c3ccccc3)CC2)CC1 (configuration not stated)	63.0*	0.0	3.9	0.3	-15.9	3.5
O=C(CNCCCN1CCOCC1)Nc1ccccc1N1CCCCCC1	70.6*	-0.2	1.3	0.6	5.5	16.4
O=C(O)CCCCCn1c(SCc2nc3ccccc3[nH]2)nc2ccsc2c1=O	61.1*	0.1	-6.2	-0.1	-10.9	-6.9
CN(C)C(CNCC(=O)N1CCc2ccccc21)c1ccco1 (configuration not stated)	62.2*	-0.4	-9.7	-1.2	1.8	9.5
CC(C)N(C(=O)COC(=O)c1cc(-c2ccco2)nc2ccccc12)C(C)C	53.6*	0.0	-3.8	-0.9	45.4*	7.4	AS interf DR=>6.82
Cc1ccc2nc(-c3ccc(NC(=O)/C=C/c4ccccc4)cc3)sc2c1	3.9	0.0	-21.7	-0.4	.	.
O=C(NC1CC1)c1ccnc(-c2cccs2)c1	65.5*	0.1	-15.4	-0.4	11.5	6.2
CCCC(Nc1ncnc2sccc12)c1ccccc1 (configuration not stated)	-7.4	0.2	21.3	-0.9	.	.
CCOc1cccc2c1OC(c1ccccc1Cl)N1N=C(c3ccc(C)o3)CC21 (configuration not stated)	-5.0	0.0	-22.7	-1.1	.	.
COc1ccc(OC)c(CN2CCCC(C(=O)N3CCCCCC3)C2)c1 (configuration not stated)	93.2*	-0.1	7.9	-0.3	-13.6	-6.2
COc1cccc(NC(=O)CN(C)S(=O)(=O)c2ccc(F)cc2)c1	-9.8	-0.1	3.4	-0.1	.	.
Cc1ccc(C(=O)Nc2cc3cc(Br)ccc3oc2=O)cc1C	-2.0	-0.1	-10.1	-1.2	.	.
Brc1csc(CN2CCN(Cc3ccc4c(c3)OCO4)CC2)c1	61.7*	0.5	0.2	-0.4	9.5	12.6
O=C(CSc1ncn[nH]1)c1ccc(O)cc1O	-8.6	-0.1	-0.9	-3.9	.	.
O=C(CNCc1cccnc1)Nc1ccc(C2CCCCC2)cc1	59.2*	0.0	-0.1	1.0	8.2	12.0
COc1cc(OC)c(OC)cc1CN1CCN(Cc2cc(OC)c(OC)cc2[N+](=O)[O-])CC1	62.4*	-0.2	1.7	-0.3	4.9	14.8
CCS(=O)(=O)N1CCN(Cc2cccnc2)CC1	78.3*	0.0	0.3	-0.7	11.0	12.3
CCOC(=O)C1=C(O)CSC1=NC(=O)c1ccc(OC)cc1	51.9*	0.2	-3.0	0.0	-17.4	-1.1
Cc1cccc2cc(CN(CCc3ccccc3)C(=O)c3ccncc3)c3nnnn3c12	11.9	0.6	-1.6	-1.0	.	.
CC(C)CCNCC(=O)Nc1ccccc1N1CCCCC1	57.8*	0.3	-3.0	1.2	7.0	18.3
SMILES	MITF primary	FBW7 activator	TEAD-YAP block	GPR151 ag	MITF inh conf	AS interf ctr	others
CCOC(=O)N1CCN(c2nc(C)nc3sc(C)c(C)c23)CC1	9.6	0.0	11.7	-0.1	.	.
COCCNC(=O)CC(=O)N/N=C/c1ccccc1O	16.7	-1.6	0.1	0.4	.	.
COc1cccc(CN2CCN(C3CCCCC3C)CC2)c1OC (configuration not stated)	86.5*	0.0	0.8	-1.5	20.2	10.2
CNC(=O)c1cc(F)c(F)cc1Nc1cc(Nc2ccc(N3CCOCC3)cc2OC)ncc1C(F)(F)F	-1.1	0.0	5.7	0.4	.	.
CCN1CCN(C(=O)CN(c2ccccc2)S(=O)(=O)c2ccccc2[N+](=O)[O-])CC1	16.2	-0.2	-3.9	-1.1	.	.
C1=CC2CC1CC2CN1CCN(C2CCCC2)CC1 (configuration not stated)	66.5*	-0.1	0.6	-0.1	-17.7	-3.6
CC(=O)Nc1ccc(-c2ccncc2-c2ccc(S(N)(=O)=O)cc2)cc1	54.5*	0.1	-1.3	0.5	46.6*	38.4*
CC1CCCC(N2CCN(Cc3ccco3)CC2)C1 (configuration not stated)	73.7*	-0.3	-5.6	-0.5	-1.2	0.5
COc1cc(C(=O)Oc2coc(CSc3nccn3C)cc2=O)cc(OC)c1OC	12.1	0.0	1.5	0.9	.	.
Cc1ccc(-c2ncn(-c3ccc(Nc4nccc(-c5cncc(N6CCOCC6)c5)n4)cc3)n2)cn1	7.1	-0.2	25.6	-0.8	.	.
CCn1c2ccccc2c2cc(CN3CCN(S(=O)(=O)CC)CC3)ccc21	53.3*	0.0	-1.7	-1.1	13.9	9.9
FC(F)(F)c1cc(-c2cnn3c(NC4CCCNC4)ccnc23)cc(C(F)(F)F)c1 (configuration not stated)	-15.8	0.2	2.3	2.0	.	.
O=C(CNCCN1CCCCC1)Nc1ccccc1N1CCOCC1	86.4*	0.0	-5.3	1.9	5.0	11.9
COc1cc(C2C3=C(CCCC3=O)Nc3ccc4nc(C)ccc4c32)ccc1OC(C)=O (configuration not stated)	-12.0	-0.1	-2.8	-0.2	.	.
Cc1ccc(/C=N/NC(=O)CCN2CCN(C)CC2)cc1	54.1*	-0.3	1.0	-0.1	6.7	-0.1
Nc1cc2c3c(cc(N)cc3c1)C(=O)N(O)C2=O	106.4*	-1.7	-8.3	0.0	111.0*	94.2*
COc1ccc(C2C=C(c3cccc(Br)c3)Nc3nnnn32)cc1OC (configuration not stated)	-0.4	0.0	2.6	0.5	.	.
COCCNCCCCOc1ccc(Cl)c(Cl)c1	57.5*	0.6	4.1	0.1	-0.6	-5.3
COc1c([N+](=O)[O-])c(=O)oc2ccc([N+](=O)[O-])cc12	7.2	-0.1	-1.9	-1.7	.	.
CS(=O)(=O)N(CC(=O)Nc1ccc(Cl)c(Cl)c1)c1ccc2c(c1)OCO2	-1.0	0.8	-0.6	-0.2	.	.
Cc1cc(NCCc2ccccc2)nc(-c2ccccc2O)n1	82.4*	0.2	-20.6	0.4	-21.6	-0.4
c1ccc2c(CN3CCOCC3)cccc2c1	37.7	0.2	7.8	-0.1	.	.
Cc1c(C(=O)N2CCC(C)CC2)sc2ncn(CC(=O)Nc3ccc(C(C)C)cc3)c(=O)c12	5.0	0.1	8.1	-1.1	.	.
CN1CCN(CCOc2ccc(C=O)cc2)CC1	74.2*	-0.4	-43.8	-0.9	6.1	14.2
